Experimental data as given in PubChem BioAssay AID1053127 (Broad Institute, 2014).
Entries with a potency or affinity are not part of this list. Activity calls are given as the source filed them.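 The calls were made as follows: active = compounds whose fitted curve of lowered CTGF expression reaches half effect within a set concentration limit; inconclusive = flat moderate drop in CTGF, or unreliable curve fit; inactive = the rest.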

Test: YAP1 overexpression rescue of CTGF inhibition – DLD1 cells, RT-qPCR, cherry-pick, mechanism study for YAP1 pathway inhibitor project, dose response (AID 1053127)
Details: DLD1 YAP1-overexpressing, CTGF mRNA qPCR, 24 h; series mostly up to 26 µM; CTGF fold change (delta-delta-Ct), lower = inhibition: at the top concentration

| Structure (SMILES) | CTGF fold change (delta-delta-Ct), lower = inhibition |
| --- | --- |
| Cc1ccc(S(=O)(=O)N2CC[C@H]3[C@H](CO)Nc4ccc(-c5cccc(C(=O)N(C)C)c5)cc4[C@H]32)cc1 | 1.09 unspecified (inactive) |
| CN1C(=O)c2cc(NS(=O)(=O)c3ccccc3F)ccc2OC[C@@H]2O[C@@H](CC(=O)NC3Cc4ccccc4C3)CC[C@@H]21 | 1.29 unspecified (inactive) |
| CC(=O)N1CCCCN2[C@@H](CO)[C@H](c3ccc(-c4ccccc4)cc3)[C@@H]2C1 | 0.666 unspecified (inactive) |
| COc1ccc(NC(=O)N2CCCCN3[C@@H](CO)[C@H](c4ccc(-c5ccccc5F)cc4)[C@@H]3C2)cc1 | 1.16 unspecified (inactive) |
| CO[C@@H]1CN(C)C(=O)c2cc(NS(=O)(=O)c3ccccc3C)ccc2OC[C@@H](C)N(S(=O)(=O)c2ccccc2)C[C@H]1C | 1 unspecified (inactive) |
| COc1ccc2c3c(n(C)c2c1)[C@@H](CO)N(Cc1ccncc1)CC31CN(C(=O)Nc2cccc(F)c2)C1 | 1.12 unspecified (inactive) |
| COc1ccc(CN(C)C[C@H]2Oc3ccc(NC(=O)Nc4ccc5c(c4)OCO5)cc3CC(=O)N([C@@H](C)CO)C[C@H]2C)cc1 | 0.62 unspecified (inactive) |
| C[C@@H]1CN([C@@H](C)CO)C(=O)c2cccc(NC(=O)c3nc4ccccc4s3)c2O[C@H]1CN(C)C(=O)Nc1ccc2c(c1)OCO2 | 0.834 unspecified (inactive) |
| C[C@@H]1CN([C@@H](C)CO)C(=O)c2cc(NC(=O)Nc3ccccc3)ccc2O[C@@H](C)CCCCO[C@@H]1CN(C)C(=O)Nc1ccccc1 | 1.02 unspecified (inactive) |
